Test results from PubChem BioAssay AID1745857 (National Center for Advancing Translational Sciences (NCATS), 2022).
Among all 120,000 compounds or so, about 370 (0.31%) were called active. Another 4% or so got no clear call; they are omitted. The list comes from a sample in which actives are over-represented; it also holds similar structures and randomly drawn compounds. Values without a mark were called inactive. The call rests on the fitted dose curve.

test: Primary qHTS Assay for Foot and Mouth Disease Virus Antivirals against NCGC Sytravon and CBC Compound Libraries: Renilla Luciferase Signal; conditions: FMDV replicon cells; series mostly up to 57.5 µM; activity change, negative = inhibition: at the top concentration; further: nearly all actives have a fitted effect of over 55% in size
On the % scale 0 is the no-effect control and ±100 the full control effect; potency means the concentration at half of the fitted maximal effect.

| SMILES | activity change, negative = inhibition [%] | Potency |
| --- | --- | --- |
| CCNc1c(NS(=O)(=O)c2ccc3c(c2)oc(=O)n3C)c(=O)oc2ccccc12 | 0.612 | – |
| Cc1ccccc1Nc1nc(-c2ccc([N+](=O)[O-])cc2)nc2ccccc12 | -13.7 | – |
| Fc1ccc(Oc2ccc(CNc3ncccn3)cn2)cc1 | 7.32 | – |
| Cc1ccc(CCC(=O)Nc2ccc(C)c(C)c2)s1 | -6.77 | – |
| Nc1nccnc1C(=O)NCc1ccnc(Oc2ccccc2)c1 | – | 31.6 µM (active) |
| COc1c(C)cccc1C(=O)Nc1cccc2ncccc12 | -15.8 | – |
| Cc1c(-c2nsc(NC(=O)c3cccc(Cl)c3)n2)nnn1-c1ccccc1C(F)(F)F | – | 12.6 µM (active) |
| COc1cc(CNC(=O)Cc2ccc(OC)c(OC)c2)ccn1 | 4.31 | – |
| CCN1C(=O)c2ccccc2S(=O)c2ccc(C(=O)NCc3ccc(F)cc3)cc21 (stereo unspecified) | -7.42 | – |
| CCCCNC(=O)c1cccc(N)c1 | 1.32 | – |
| Cc1ccccc1Cn1nc(C)c(NC(=O)c2cc(-c3ccc(F)cc3)on2)c1C | -8.22 | – |
| COc1cccc(CNC(=O)N2CCN(Cc3ccc(Br)s3)CC2)c1 | -16.2 | – |
| CC(=O)Nc1ccc2oc(-c3cncc(Br)c3)nc2c1 | 19.3 | – |
| Cc1ccccc1NS(=O)(=O)c1ccc(C(=O)N(C)CC(=O)Nc2cccc3ccccc23)cc1 | -9.38 | – |
| COc1ccc(-c2csc3c2NC(=O)CC3c2ccc(OCC(N)=O)c(OC)c2)cc1 (stereo unspecified) | – | 2.82 µM (active) |
| Cc1ccc(NS(=O)(=O)c2c(C)[nH]c(C)c2C(=O)N2CCCCC2)c(C)c1 | 0 | – |
| Cc1ccc(N/N=C/C=C/c2ccccc2)cc1Cl | 7.3 | – |
| COc1ccc(NC(C)=O)cc1NC(=O)/C=C/c1nc2ccccc2o1 | -14.9 | – |
| COc1ccc(-c2c(C)oc3cc(OC)ccc3c2=O)cc1 | 13.8 | – |
| O=C(NC1CCCCC1)c1ccc2c(c1)N(Cc1ccc(Cl)cc1)C(=O)c1ccccc1S2=O (stereo unspecified) | 17.7 | – |
| COc1ccc(/C=C/c2nc3ccccc3o2)cc1OCC(C)C | 2.64 | – |
| Cc1cccc2nc(-c3ccc(N4CCOCC4)cc3)c(Nc3ccc4c(c3)OCCO4)n12 | 0 | – |
| FC(F)(F)c1ccccc1C(c1ccccc1)N1CCCNCC1 (stereo unspecified) | -10.5 | – |
| O=C(NC(Cc1cccc(F)c1)c1cccc(F)c1)C1CCOCC1 (stereo unspecified) | 13.2 | – |
| COC(=O)CN1CCCC1c1ccsc1 (stereo unspecified) | 1.39 | – |
| NS(=O)(=O)c1ccc(NC(=O)COc2ncnc3ccc(Br)cc23)cc1 | -11 | – |

| SMILES | activity change, negative = inhibition [%] | Potency |
| --- | --- | --- |
| CC(Sc1ccc2c(c1)OCCCO2)C(=O)O (stereo unspecified) | -2.29 | – |
| COc1ccc(-c2c(C)c3ccc(OS(C)(=O)=O)cc3oc2=O)cc1 | – | 15.8 µM (active) |
| Cc1ccc(CNC(=O)c2scnc2C)cn1 | -3.48 | – |
| CCOc1ccc(NC(=O)CCc2ncc(-c3ccccc3F)o2)cc1 | -13.1 | – |
| COc1cc(CNC(=O)C(C)Oc2ccccc2)ccn1 (stereo unspecified) | -11.8 | – |
| Cc1cccc(CN2CCN(Cc3cc(=O)oc4c(C)c(O)ccc34)CC2)c1 | – | 20 µM (active) |
| O=C(CCC(=O)c1ccc(Cl)cc1)OCc1ccc(Cl)cc1Cl | -8.65 | – |
| O=C(NCCOc1ccccc1F)c1n[nH]c(=O)c2ccccc12 | 5.56 | – |
| CC(Oc1ccc(C#N)cc1)C(=O)NC(C1CC1)C1CC1 (stereo unspecified) | 10.9 | – |
| C[C@@H](C(=O)N1CCN(c2ccccc2)CC1)n1cnc2ccccc2c1=O | 3.94 | – |
| O=C(CC(=O)c1ccc(F)cc1)c1ccc(F)cc1 | 23.4 | – |
| CCCOc1ccc(NC(=O)COc2cccc(C)c2C)c2cccnc12 | -14.9 | – |
| CC(=O)Oc1ccc2c(C)c(-c3ccccc3)c(=O)oc2c1 | 6.01 | – |
| O=C(OC1CCCCC1=O)c1ccc(Cl)c(Cl)c1 (stereo unspecified) | 2.63 | – |
| Nc1nccnc1C(=O)NCCc1ccc(F)cc1 | 9.21 | – |
| CC(C)OCc1ccccc1CNC(=O)c1nccnc1N | 27.4 | – |
| CCc1cc(C(=O)N2CCN(c3ccccc3OC)CC2)no1 | 4.97 | – |
| Cc1ccc2c(Cn3nnc(-c4ccc(F)cc4)n3)cc(=O)oc2c1 | -2.97 | – |
| COc1ccc(-c2c(C)c3ccc(O)c(C)c3oc2=O)cc1 | 8.34 | – |
| Cc1nn(Cc2ccc(F)cc2)c(C)c1NC(=O)c1cc(CC(C)C)on1 | – | 25.1 µM (active) |
| Cc1nc2cc(NC(C(=O)Nc3ccc(F)cc3)c3ccccc3)ccc2o1 (stereo unspecified) | 99.2 | – |
| O=S1(=O)c2ccc(N3CCN(Cc4ccccc4F)CC3)cc2Oc2ccccc2CN1Cc1cn(Cc2ccc(Cl)cc2)nn1 | 80.6 | – |
| CC(C)(C)C(=O)NCCCC(=O)NCCc1ccccc1 | 3.52 | – |
| O=C(O)c1ccc2c(c1)N(Cc1ccc(F)cc1)C(=O)c1ccccc1S2=O (stereo unspecified) | – | 8.91 µM (active) |
| CCOc1ccc(NC(C)=O)cc1S(=O)(=O)Nc1ccccc1-c1nnc2n1CCCCC2 | -1.33 | – |
| CC(=O)Nc1ccc(NC(=O)COC(=O)c2oc3ccccc3c2C)cc1 | -5.44 | – |

| SMILES | activity change, negative = inhibition [%] | Potency |
| --- | --- | --- |
| Cc1ccc(S(C)(=O)=O)cc1NCc1ccccc1F | 24.3 | – |
| COC(=O)Cc1csc(NC(=O)Cc2c(C)c3ccc(OC)cc3oc2=O)n1 | 22.2 | – |
| O=C(Nc1ccccc1)C1=C(Nc2ccc(F)cc2F)c2ccccc2S1(=O)=O | 34.2 | – |
| Cc1ccnc(NC(=O)CCc2ncc(-c3ccc(F)cc3F)o2)c1 | -6.64 | – |
| CNC/C=C/COc1ccc(C)c(C)c1 | -19.2 | – |
| CCC(Sc1nc2ncccc2[nH]1)C(=O)Nc1ccc(C)c(Cl)c1 (stereo unspecified) | 13.8 | – |
| NCCOc1ccc(C(F)(F)F)cc1 | 6.43 | – |
| CN(Cc1ccc2c(c1)OCCO2)CC(O)COc1ccccc1C(C)(C)C (stereo unspecified) | -3.65 | – |
| O=C(Cc1ccccc1Cl)N1CCN(c2ncnc3nc[nH]c23)CC1 | -1.31 | – |
| Cc1sc2nc(SCc3ccc(Cl)cc3)n(CCCN3CCOCC3)c(=O)c2c1C | -13 | – |
| O=C(NCc1ccc2c(c1)CCN2C(=O)c1ccccc1)Nc1cc(F)ccc1F | – | 8.91 µM (active) |
| CCOc1ccc(CCNC(=O)C(C)n2nc(C)n3c(cc4sccc43)c2=O)cc1OCC (stereo unspecified) | 9.5 | – |
| CC1CCc2sc(N)c(C#N)c2C1 (stereo unspecified) | 6.46 | – |
| CCC(C)NCCC(c1ccccc1)c1ccc(C)c(C)c1O (stereo unspecified) | 17.2 | – |
| COc1ccccc1N1CCN(C(CNC(=O)C(=O)NCc2ccc(C)cc2)c2cccnc2)CC1 (stereo unspecified) | – | 7.08 µM (active) |
| CCCn1nc(C(=O)Nc2ncc(Cc3ccc(F)cc3)s2)ccc1=O | – | 25.1 µM (active) |
| Cc1nn(Cc2ccc(F)cc2)c(C)c1NC(=O)c1noc2c1CCc1ccccc1-2 | -10.8 | – |
| O=C(Nc1cccc(-c2nc3cc(Cl)ccc3o2)c1)c1ccccc1 | -1.17 | – |
| C=C(C)CN1CCN(CCO)CC1 | 4.64 | – |
| CCc1ccc(/C=C(\C#N)C(=O)NC2CC2)s1 | 0 | – |
| CC(C)c1ccc2oc(=O)cc(CN3CCN(Cc4ccccc4)CC3)c2c1 | -10.3 | – |
| CC(CCN1CCC(C(O)(c2ccccc2)c2ccccc2)CC1)Oc1ccc([N+](=O)[O-])cc1Cl (stereo unspecified) | 2.69 | – |
| Cc1cc2oc(=O)cc(CN3CCN(c4ccccc4)CC3)c2cc1O | 2.61 | – |
| COc1ccc(OC)c(CNC(=O)c2scnc2C)c1 | -15.6 | – |
